D2 PAM-1 – HTS Assay for Positive Allosteric Modulators of the Human D2 Dopamine Receptor: Primary Screen for Potentiators; D(2) dopamine receptor (Homo sapiens), P14416; HEK293 T-REx D2, calcium flux, EC20 dopamine potentiation; potentiation, % at 10 µM; 0.34% of 340,000 active; AID 485347, 2010;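 active = potentiation over 3 SD above the plate norm, cut at about 30% in these data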; also: 0% is about no effect
Target sequence (P14416 whole entry, looked up): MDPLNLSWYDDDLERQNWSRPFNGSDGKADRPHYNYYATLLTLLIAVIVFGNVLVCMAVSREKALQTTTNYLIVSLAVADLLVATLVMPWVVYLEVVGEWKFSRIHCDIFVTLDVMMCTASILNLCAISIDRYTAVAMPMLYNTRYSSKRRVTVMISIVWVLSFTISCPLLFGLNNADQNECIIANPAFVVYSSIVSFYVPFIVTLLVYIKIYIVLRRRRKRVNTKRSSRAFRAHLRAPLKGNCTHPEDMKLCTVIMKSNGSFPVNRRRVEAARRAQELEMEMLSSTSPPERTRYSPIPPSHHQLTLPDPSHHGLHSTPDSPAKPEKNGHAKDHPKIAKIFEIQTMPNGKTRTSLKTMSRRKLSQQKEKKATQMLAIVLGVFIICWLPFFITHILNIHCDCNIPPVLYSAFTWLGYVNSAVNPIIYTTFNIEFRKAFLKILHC
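Using a no-wash calcium dye in inducible, force-coupled HEK293 Trex cells expressing D2, we tracked fluorescence each second for 180 s after compound, then for 180 s after EC20 dopamine to detect augmented signalling.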
D2 ag-1 – HTS Assay for Allosteric Agonists of the Human D2 Dopamine Receptor: Primary Screen for Agonists; 0.53% of 340,000 active; activation, % at 2 µM; HEK293 T-REx D2 cells, calcium flux agonist mode; D(2) dopamine receptor (Homo sapiens), P14416;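 active = activation over 3 SD above normal in the single-dose calcium agonist read, cut at about 30% in these data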; also: 0% is about no effect
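HEK293 Trex D2 cells, tetracycline-induced, o/n 30 C 5% CO2; no-wash Ca dye, RT 30–90 min; 10-cycle baseline, 23 nl cpd added, kinetic Ca read 180 s; agonist hits = positive Ca response.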
D2 PAM-2 – Beta-Arrestin HTS for Positive Allosteric Modulators of the Human D2 Dopamine Receptor: Potentiators; AID 624464, 2012; DiscoveRx D2 beta-arrestin cells, luminescence, 90 min; 100% = 57 uM dopamine signal; D(2) dopamine receptor (Homo sapiens), P14416; potentiation, % (no concentration beside the values); 0.23% of 360,000 active; in the data active = potentiation above about 50%; inconclusive = mostly about 30% to 49%
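PathHunter beta-arrestin assay in DiscoveRx D2 cells. Compounds were added with an EC20 of dopamine (50 nM final) for 90 min at 37 deg C. Luminescence was read 1 h after detection reagent, with 57 uM dopamine as the EC100 control.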
D2 ag-2 – Beta-Arrestin HTS for Positive Allosteric Modulators of the Human D2 Dopamine Receptor: Agonists; DiscoveRx PathHunter D2 beta-arrestin, luminescence, 90 min; 100% = 57 uM dopamine signal; activation, % (concentration not given with the values); 0.084% of 360,000 active; AID 624465, 2012; in the data active = activation above about 40%; inconclusive = between about 15% and that limit
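Agonist mode: compounds alone added to overnight-plated D2 PathHunter cells for 90 min at 37 C, with 57 uM final dopamine (EC100) defining full response. Beta-arrestin recruitment detected by chemiluminescent reagent, read after 1 h at ambient temperature.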
D2 antagonist – HTS Assay for Allosteric Antagonists of the Human D2 Dopamine Receptor: Primary Screen for Antagonists; AID 485344, 2010; inhibition, % at 10 µM; 2% of 340,000 active; HEK293 TREx D2 cells, calcium flux, dopamine EC80; D(2) dopamine receptor (Homo sapiens), P14416; in the data active = inhibition above about 30%; inactive = below that, where a call was filed; also: 0% is about no effect
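In this primary screen, negative modulation is detected by tracking calcium flux after an EC80 dopamine challenge in inducible HEK293 T-REx D2 cells preexposed to test compound for 180 s.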
Numbers without * were called inactive; ? = inconclusive; nt = not tested or not shown. Most compounds without a hit are left out; they make up all but 2.4% or so of the library.

SMILES	D2 PAM-1	D2 ag-1	D2 PAM-2	D2 ag-2	D2 antagonist
Cc1ccc(C)c(OCCCNCc2ccccc2)c1	-12.5	2.1	-63.6	-3.3	3.9
O=C(CC1C(=O)NCCN1CC1CCCCC1)NC1(c2ccccc2)CC1 (centres undefined)	-6.6	0.7	5.3	-3.6	13.5
COc1ccc(N(CC(=O)N/N=C/c2ccc(C(=O)O)cc2)S(=O)(=O)c2ccc(NC(C)=O)cc2)cc1	-6.9	0.5	-0.2	1.6	56.2*
CCC1CCCCN1CC(=O)c1c(C)[nH]c2cc(C)ccc12 (centres undefined)	-4.5	0.6	-2.1	2.8	32.9*
CCCN(c1ccc(OCC)cc1)S(=O)(=O)c1ccc2c(c1)CCN2C(=O)CCC(=O)O	-7.2	-0.2	-6.6	2.0	7.8
C[C@H]1CN([C@@H](C)CO)C(=O)CCCn2nncc2CO[C@@H]1CN(C)S(=O)(=O)c1ccccc1	nt	nt	1.3	-1.2	nt
O=[N+]([O-])c1ccc(C2Nc3cccc4cccc(c34)N2)cc1	4.1	0.6	80.1*	?	-19.1
Cc1ccc(-c2noc(CCC(=O)NCc3ccco3)n2)cc1	6.3	-0.4	-0.9	-0.4	60.3*
O=C(c1ccc(F)cc1)N1CCC(C(=O)N2CCN(Cc3ccc4c(c3)OCO4)CC2)CC1	-12.4	3.9	-7.9	-2.0	30.5*
COc1ccccc1CCNS(=O)(=O)c1c(C)n(C)c(=O)n(C)c1=O	32.5*	0.0	-7.5	-5.8	3.1
Fc1ccc(N2CCN(Cc3c[nH]c4ccccc34)CC2)cc1	-22.8	2.3	nt	nt	92.8*
CN(CCC1CCOCC1)Cc1nc(Cc2ccccc2F)no1	10.9	0.1	0.2	3.0	13.2
COC(=O)c1sc(S(=O)(=O)Nc2ccc(C)cc2)c(C(=O)OC)c1C	32.4*	5.1	1.5	-3.7	3.9
CCCCOc1ccc(C(=O)NC(=S)Nc2ccc(CN3CCOCC3)cc2)cc1	-2.7	-2.1	-2.3	1.2	4.7
Nc1nn(S(=O)(=O)c2ccccc2)cc1-c1ccc([N+](=O)[O-])cc1	10.1	-0.4	73.7*	?	-3.7
Cc1ccnc(SCCn2c(N3CCCCC3)nc3c2c(=O)[nH]c(=O)n3C)n1	30.8*	-0.3	nt	nt	-3.2
Cc1cccc(C)c1N1C(=O)c2cccc([N+](=O)[O-])c2C1=O	12.0	0.0	82.7*	5.2	12.4
Cc1cc(F)ccc1S(=O)(=O)N1CCCOC1CNC(=O)C(=O)NCCN1CCOCC1 (centres undefined)	2.8	1.6	13.7	3.1	5.3
Cc1cccc(NS(=O)(=O)c2ccccc2)n1	7.2	-0.3	-2.4	-2.2	31.3*
COc1ccccc1-n1cnnc1SCC(=O)c1c[nH]c2ccccc12	4.7	1.8	1.9	-1.9	3.6
COC(=O)c1ccc(OCC(O)CN2CCN(CC(O)COc3ccc(C(=O)OC)cc3)CC2)cc1 (centres undefined)	10.4	0.0	-3.7	-1.8	3.6
COc1cc2[nH]c(C(=O)Nc3ccc(F)cc3)cc2c(OC)c1OC	-20.0	-0.5	nt	nt	89.0*
N/C(=N\OC(=O)c1ccc2c(c1)OCO2)c1cccnc1	-5.4	-0.2	79.1*	?	-4.9
Cc1ccccc1OCC(=O)N/N=C/c1cccc(Oc2ccc([N+](=O)[O-])cc2[N+](=O)[O-])c1	-4.2	-0.2	54.9*	12.0	-8.8
CCCC(=O)Nc1ccc(Cl)c(NC(=S)NC(=O)C(C)C)c1	4.3	9.2	-1.4	-3.0	-15.1
SMILES	D2 PAM-1	D2 ag-1	D2 PAM-2	D2 ag-2	D2 antagonist
CCn1c(COc2ccccc2)nnc1SCC(=O)c1cccc([N+](=O)[O-])c1	34.6*	0.3	8.0	-0.7	6.3
COc1ccc(-c2ccc(NS(=O)(=O)c3cccc([N+](=O)[O-])c3)cc2)nn1	nt	nt	-6.8	3.6	nt
O=C(c1cccc([N+](=O)[O-])c1)N1CCN(C/C=C/c2ccccc2)CC1	-13.5	0.3	-18.4	-1.3	28.7
CN1CCc2c(c3ccccc3n2Cc2ccccc2)C1	-21.2	0.1	-27.8	-2.5	32.9*
CC(C)C[C@H]1CN=C(Nc2ccccc2)N1CCc1cccc(F)c1	nt	nt	-31.2	-1.9	nt
Cc1cccc(C)c1Nc1nnc(SCC(=O)NC2CCS(=O)(=O)C2)s1 (centres undefined)	-13.0	0.7	5.6	3.3	26.9
Cc1n[nH]c(C)c1-c1nc2ccccc2[nH]1	-7.8	-0.3	4.9	-3.2	5.6
COc1ccc(N(Cc2cc3cc(OC)ccc3[nH]c2=O)S(=O)(=O)c2ccc(NC(C)=O)cc2)cc1	-19.8	0.0	50.2*	1.9	-6.8
Cc1ccnn1CC(=O)N/N=C/c1cn[nH]c1-c1ccccc1	0.7	0.2	0.4	-2.9	43.9*
O=C(NC1CCCCC1)C(c1ccccc1)N1CCCC1 (centres undefined)	nt	3.4	-15.1	-1.1	-11.8
CC(C)c1ccc(NC(=O)C2CC3CCC2C3)cc1 (centres undefined)	-4.2	-0.1	-2.4	-0.3	11.3
Cn1cc(CN2CCc3c([nH]c4ccccc34)C2C2CCCCC2)cn1 (centres undefined)	-5.6	-0.2	-15.8	1.3	-4.0
COc1ccccc1N1CCN(C2CCC(C)CC2)CC1 (centres undefined)	-38.4	-0.2	-1.6	-4.4	11.0
CCOC(=O)N1CCN(C(=O)CN2C(=O)COc3ccc(C)cc32)CC1	-5.7	-0.6	-6.6	0.5	37.5*
COc1ccc(CCNC(=O)c2ccc3c(c2)OCCO3)cc1	0.9	2.3	-3.2	1.1	0.2
Cc1ccc(C(=O)O/N=C(\N)c2ccccn2)c(Cl)c1	2.1	-0.3	90.8*	?	-4.9
O=C(N/N=C/C=C\c1ccco1)c1ccccn1	-6.2	-0.8	-6.0	-5.4	-1.5
COC(=O)c1cccc(NC(=O)CSc2nnc(C3CC3)n2C)c1	12.2	0.1	-0.1	1.1	4.7
COc1ccccc1N1CCN(CC(=O)N2N=CCC2c2ccccc2)CC1 (centres undefined)	-17.8	-0.3	-22.5	-9.9	41.7*
Cc1ccc(NC(=S)NC2CC3CCC(C2)N3Cc2ccco2)c(C)c1 (centres undefined)	-15.0	-0.5	-24.5	-2.1	4.2
O=C(COc1ccc2c(c1)OCO2)Nc1ccc2c(c1)oc1ccccc12	-5.5	0.0	8.9	1.6	37.0*

Screens from PubChem BioAssay.
